{
  "source": "PubChem BioAssay AID1053175",
  "about": "(ICCB-Longwood Screening Facility, Harvard Medical School, 2014)",
  "note": "About 700 (0.21%) of roughly 330,000 compounds were called active. This excerpt belongs to a sample that is enriched for actives. Values without a mark were called inactive.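 The calls were made as follows: active = OD600 absorbance below the run mean of sample wells minus 3.6 SD, in any replicate (cut at about 0.56 in these data); inactive = the rest.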",
  "data": [
    {"experiment": "antibacterial activity against Escherichia coli – OD600, primary screen (AID 1053175)", "conditions": "Escherichia coli growth, OD600, 23 h; active compounds read low", "values": [
      {"smiles": "Nc1nonc1C(=O)NN=Cc1ccc([N+](=O)[O-])o1", "OD600 absorbance": "0.449 (active)"},
      {"smiles": "COC(=O)C1=C(c2ccc(F)cc2OCc2ccccc2)CC2CCC1N2C(=O)NCc1ccco1", "note": "(stereo not given)", "OD600 absorbance": 0.626},
      {"smiles": "CNC(=O)Nc1ccc(C(=O)NN=CC23CC[C@@H](O)CC2(O)CC[C@@H]2[C@@H]3CCC3(C)C(C4=CC(=O)OC4)CCC23O)cc1", "note": "(stereo not given in full)", "OD600 absorbance": 0.72},
      {"smiles": "CC12CCC3C(CCC4CC(=NO)CCC43C)C1CCC2O", "note": "(stereo not given)", "OD600 absorbance": 0.701},
      {"smiles": "CN1CCN(N=Cc2c[nH]c3ccccc23)CC1", "OD600 absorbance": 0.702},
      {"smiles": "COC(=O)C1=C(c2ccc(OC(F)(F)F)cc2)CC2CCC1N2C(=O)NC1CC1", "note": "(stereo not given)", "OD600 absorbance": 0.688},
      {"smiles": "COC(=O)C1=C(c2cccc(OC)c2OC)CC2CCC1N2C(=O)N1CCOCC1", "note": "(stereo not given)", "OD600 absorbance": 0.685},
      {"smiles": "Oc1ccc(C=NNP(=S)(c2ccccc2)c2ccccc2)cc1O", "OD600 absorbance": 0.685},
      {"smiles": "COC(=O)C1=C(c2ccc(S(C)(=O)=O)cc2)CC2CCC1N2C(=O)NCc1ccc(F)cc1", "note": "(stereo not given)", "OD600 absorbance": 0.701},
      {"smiles": "COc1ccc(-n2c(C=C3C(=O)Nc4ccccc43)nc3ccccc3c2=O)cc1", "OD600 absorbance": 0.706},
      {"smiles": "COCCNC(=O)N1C2CCC1C(C(=O)OC)=C(c1ccc(OC(F)(F)F)cc1)C2", "note": "(stereo not given)", "OD600 absorbance": 0.679},
      {"smiles": "O=[N+]([O-])c1cnc2ccc3ccccc3c2c1", "OD600 absorbance": "0.447 (active)"},
      {"smiles": "Cc1ccc(-n2c(-c3ccc([N+](=O)[O-])cc3)nc3ccccc3c2=O)cc1", "OD600 absorbance": 0.718},
      {"smiles": "COc1ccc(N2C(=O)/C(=C/c3ccco3)C(=O)NC2=S)cc1", "OD600 absorbance": 0.67},
      {"smiles": "CCCCCCCCCCCCn1ccc(=N)cc1", "OD600 absorbance": "0.07 (active)"},
      {"smiles": "CCN(CC)c1ccc([N+](=O)[O-])c2cccnc12", "OD600 absorbance": 0.662},
      {"smiles": "C=C1C(=O)OC2CC(C)C3C=CC(=O)[C@@]3(C)C(O)C12", "note": "(stereo not given in full)", "OD600 absorbance": 0.625},
      {"smiles": "COc1cccc(N2C(=O)NC(=O)/C(=C\\c3ccc([N+](=O)[O-])s3)C2=O)c1", "OD600 absorbance": "0.482 (active)"},
      {"smiles": "O=C1NC(=O)N(c2ccccc2)C(=O)/C1=C/c1ccc([N+](=O)[O-])s1", "OD600 absorbance": 0.531},
      {"smiles": "C[C@]12CCC3c4ccc(O)c(O)c4CCC3C1CCC2O", "note": "(stereo not given in full)", "OD600 absorbance": 0.667}
    ]}
  ]
}
